Assay results as given in PubChem BioAssay AID1159580 (chemical genetic matrix, 2015).
Where “and” joins values, the source holds several entries; their conditions need not be identical. Equal values may be shown once. In all, about 5,500 compounds went through this assay and about 2,000 (36%) were called active. About 18% were inconclusive and are not listed. No stated cut-off is given here; in the data, active means normalized growth mostly below about 0.91 (no sharp cut-off); inconclusive means no clear call, values can overlap the other calls; inactive means mostly above about 0.92. The list shows a part of the results.

Assay: chemical genetic growth profiling, strain panel (AID 1159580);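 further: tested at 20 µM; growth read once vehicle control cultures reached saturation at 30 °C; 1 = growth at the plate median or of vehicle wells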
Conditions: S. cerevisiae deletion strains, growth OD

Measured: normalized growth

CN1CCN(CC(=O)N2c3ccccc3C(=O)Nc3cccnc32)CC1
inactive: locus YAL013W, strain DEP1, stronger effect = lower value 1.01 | locus YAL021C, strain ccr4, stronger effect = lower value 0.991 | locus YAL026C, strain drs2, stronger effect = lower value 1.03 | locus YAL030W, strain snc1, stronger effect = lower value 0.999 | locus YAL040C, strain CLN3, stronger effect = lower value 0.963 | locus YBL061C, strain skt5, stronger effect = lower value 1.01 | locus YBR009C, strain hhf1, stronger effect = lower value 0.999 | locus YBR021W, strain FUR4, stronger effect = lower value 1.02 | locus YBR023C, strain chs3, stronger effect = lower value 1.01 | locus YBR171W, strain sec66, stronger effect = lower value 1.02 | locus YBR229C, strain ROT2, stronger effect = lower value 1.01 | locus YBR231C, strain swc5, stronger effect = lower value 1.01 | locus YBR279W, strain paf1, stronger effect = lower value 1.01 | locus YCL011C, strain gbp2, stronger effect = lower value 1.02 | locus YCL016C, strain dcc1, stronger effect = lower value 1 | locus YCL029C, strain bik1, stronger effect = lower value 1.02 | locus YCL061C, strain MRC1 (second series), stronger effect = lower value 0.981 | locus YCL061C, strain MRC1, stronger effect = lower value 1.02 | locus YCL069W, strain vba3, stronger effect = lower value 1.03 | locus YCR088W, strain abp1, stronger effect = lower value 1.01 | locus YDL005C, strain med2, stronger effect = lower value 0.999 | locus YDL035C, strain GPR1, stronger effect = lower value 1.02 | locus YDL040C, strain nat1, stronger effect = lower value 0.992 | locus YDL074C, strain BRE1, stronger effect = lower value 1.05 | locus YDL101C, strain DUN1, stronger effect = lower value 1.02 | locus YDL134C, strain PPH21, stronger effect = lower value 0.991 | locus YDL185W, strain tfp1, stronger effect = lower value 1 | locus YDL192W, strain arf1, stronger effect = lower value 1.01 | locus YDR001C, strain nth1, stronger effect = lower value 1.01 | locus YDR069C, strain doa4, stronger effect = lower value 0.989 | locus YDR101C, strain arx1, stronger effect = lower value 1 | locus YDR137W, strain rgp1, stronger effect = lower value 1.02 | locus YDR150W, strain NUM1, stronger effect = lower value 1.01 and 1 | locus YDR159W, strain sac3, stronger effect = lower value 1.01 | locus YDR162C, strain NBP2, stronger effect = lower value 1.01 | locus YDR195W, strain ref2 0.999 | locus YDR297W, strain sur2, stronger effect = lower value 1.01 | locus YDR318W, strain mcm21, stronger effect = lower value 1.02 | locus YDR334W, strain swr1, stronger effect = lower value 1.04 | locus YDR335W, strain msn5, stronger effect = lower value 1.04 | locus YDR363W, strain ESC2, stronger effect = lower value 1.02 | locus YDR388W, stronger effect = lower value 1.02 | locus YDR392W, strain spt3, stronger effect = lower value 1.01 | locus YDR502C, strain sam2, stronger effect = lower value 1.02 | locus YEL003W, strain gim4, stronger effect = lower value 1.01 | locus YEL037C, strain rad23, stronger effect = lower value 1.01 | locus YEL061C, strain CIN8 (second series), stronger effect = lower value 1.03 | locus YEL061C, strain CIN8, stronger effect = lower value 1.01 | locus YER002W, strain NOP16, stronger effect = lower value 0.986 | locus YER015W, strain faa2, stronger effect = lower value 1.02 | locus YER016W, strain bim1, stronger effect = lower value 0.997 | locus YER110C, stronger effect = lower value 1.02 | locus YER111C, strain swi4, stronger effect = lower value 1.02 | locus YER155C, strain BEM2 (second series), stronger effect = lower value 1.08 | locus YER155C, strain BEM2, stronger effect = lower value 1.01 | locus YER167W, strain BCK2, stronger effect = lower value 1.02 | locus YFR010W, strain ubp6, stronger effect = lower value 1.02 | locus YGL078C, strain dbp3, stronger effect = lower value 1.01 | locus YGL086W, strain mad1, stronger effect = lower value 1.01 | locus YGL167C, strain pmr1, stronger effect = lower value 1.01 | locus YGL173C, strain kem1, stronger effect = lower value 1.06 | locus YGL227W, strain vid30, stronger effect = lower value 1.02 | locus YGL240W, strain doc1, stronger effect = lower value 1.02 | locus YGL248W, strain PDE1, stronger effect = lower value 1.01 | locus YGL253W, strain hxk2, stronger effect = lower value 1.01 | locus YGR078C, strain PAC10, stronger effect = lower value 1.02 | locus YGR135W, strain pre9, stronger effect = lower value 1.01 | locus YGR229C, strain SMI1, stronger effect = lower value 1.01 and 0.968 | locus YGR252W, strain gcn5, stronger effect = lower value 0.995 | locus YHR013C, strain ard1, stronger effect = lower value 1.03 | locus YHR027C, strain rpn1, stronger effect = lower value 1.01 | locus YHR030C, strain SLT2, stronger effect = lower value 1.01 and 0.978 | locus YHR079C, strain IRE1 (second series), stronger effect = lower value 1.02 | locus YHR079C, strain IRE1, stronger effect = lower value 0.986 | locus YHR094C, strain hxt1, stronger effect = lower value 1.02 | locus YHR129C, strain ARP1, stronger effect = lower value 0.995 | locus YHR142W, strain chs7, stronger effect = lower value 1.04 | locus YHR200W, strain rpn10, stronger effect = lower value 1.01 | locus YIL066C, strain RNR3, stronger effect = lower value 1.01 | locus YIL073C, strain SPO22, stronger effect = lower value 1.02 | locus YIL125W, strain kgd1, stronger effect = lower value 1.01 | locus YIR030C, strain dcg1, stronger effect = lower value 1.01 | locus YJL092W, strain hpr5, stronger effect = lower value 1.02 | locus YJL095W, strain BCK1 (second series), stronger effect = lower value 0.991 | locus YJL095W, strain BCK1, stronger effect = lower value 1.04 and 0.99 | locus YJL115W, strain asf1, stronger effect = lower value 1.01 | locus YJL129C, strain trk1, stronger effect = lower value 1.03 | locus YJL134W, strain LCB3, stronger effect = lower value 1.01 | locus YJL154C, strain vps35, stronger effect = lower value 1.01 | locus YJL164C, strain tpk1, stronger effect = lower value 1.01 | locus YJL166W, strain qcr8, stronger effect = lower value 1.03 | locus YJL168C, strain set2, stronger effect = lower value 1.02 | locus YJL187C, strain SWE1 (second series), stronger effect = lower value 1.01 | locus YJR043C, strain POL32, stronger effect = lower value 1.01 | locus YJR066W, strain TOR1, stronger effect = lower value 0.926
